Values joined by “and” are separate entries in the source; they are usually repeats but may differ in a detail not shown here. Equal values may be shown once. Records with an inconclusive call do not appear. Where a structure was tested more than once in an assay, its records may differ in their call. Active and inactive are the calls of the source. The calls were made as follows, unless noted: active = hit-call score of the fitted dose curve at least 0.9, where 1 is the maximum; inactive = score below 0.9.
What was measured:
[1] = ATG_PBREM_CIS: Attagene CIS-FACTORIAL HepG2 Assay for human Phenobarbital-responsive Enhancer Module (PBREM) (AID 2282955); settings: HepG2 PBREM cis-reporter, Attagene multiplexed transcription; actives raise or lower the signal
How it was run: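 HepG2 cells transiently transfected with multiple cis-regulated reporter transcription units; endogenous factor activity at the PBREM element measured as reporter mRNA 24 h after dosing, via RT-PCR and capillary electrophoresis of fluorescent fragments; bidirectional fitting versus DMSO.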

[2] = biological target: Paired box protein Pax-6 (Homo sapiens) (UniProt P26367); assay: ATG_Pax6_CIS: Attagene CIS-FACTORIAL HepG2 Assay for human Paired Box 6 (PAX6) (AID 2282956); settings: HepG2 CIS-FACTORIAL PAX6 reporter transcription, RNA readout; actives raise or lower the signal
How it was run: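 Transient MRTU transfection of HepG2 → compound exposure 24 h → TriZol RNA, oligo(dT) RT → PCR, 6-FAM primer extension, HpaI cut → capillary electrophoresis; activity fitted both directions against DMSO.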

[3] = ATG_PXRE_CIS: Attagene CIS-FACTORIAL HepG2 Assay for human Pregnane X Receptor Element (PXRE) (AID 2282957); settings: HepG2 Attagene CIS-FACTORIAL PXRE reporter, mRNA; actives raise or lower the signal
How it was run: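 Transfect HepG2 with MRTUs (cis promoter elements); dose chemical, incubate 24 h; isolate RNA, RT with oligo(dT), PCR, 6-FAM label, HpaI cut, CE. Gain/loss fit vs DMSO.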

[4] = ATG_PPRE_CIS: Attagene CIS-FACTORIAL HepG2 Assay for human Peroxisome Proliferator-activated Response Element (PPRE) (AID 2282958); settings: HepG2 PPRE cis-element reporter, Attagene transcription factor profiling; actives raise or lower the signal
How it was run: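 HepG2 cells transiently transfected with multiplexed cis-element reporter units measure endogenous transcription factor activity. After 24 h compound exposure, reporter mRNA is quantified by RT-PCR, 6-FAM labeling, HpaI digestion and capillary electrophoresis; bidirectional fits are made against DMSO baseline.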

[5] = ATG_RORE_CIS: Attagene CIS-FACTORIAL HepG2 Assay for human RAR-related Orphan Receptor Element (RORE) (AID 2282959); settings: HepG2 Attagene cis-factorial RORE reporter, mRNA; actives raise or lower the signal
How it was run: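 HepG2 cells transiently transfected with multiple cis-element reporter transcription units, exposed to chemical for 24 h. Reporter mRNA quantified by RT-PCR, 6-FAM primer-extension labeling, HpaI digestion and capillary electrophoresis; bidirectional fit versus DMSO baseline.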

[6] = ATG_Sox_CIS: Attagene CIS-FACTORIAL HepG2 Assay for human SRY-box transcription factor (SOX) (AID 2282960); settings: HepG2 Attagene cis-factorial SOX reporter, mRNA; actives raise or lower the signal
How it was run: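 HepG2 cells transiently transfected with cis-element-driven multiple reporter transcription units, dosed 24 h; reporter mRNA measured by RT-PCR, FAM labelling, HpaI digestion and capillary electrophoresis. Bidirectional fit versus DMSO baseline.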

[7] = biological target: Transcription factor Sp1 (Homo sapiens) (UniProt P08047); assay: ATG_Sp1_CIS: Attagene CIS-FACTORIAL HepG2 Assay for human Specificity Protein 1 (Sp1) (AID 2282961); settings: HepG2 Sp1 cis-reporter transcription, actives raise or lower the signal
How it was run: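 HepG2 cells transiently transfected with multiple reporter transcription units driven by cis-regulatory elements; Sp1-responsive reporter mRNA measured 24 h after dosing by RT-PCR and capillary electrophoresis fluorescence, fitted bidirectionally against DMSO baseline.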

[8] = ATG_SREBP_CIS: Attagene CIS-FACTORIAL HepG2 Assay for human Sterol Regulatory Element Binding (SREBP) (AID 2282962); settings: HepG2 Attagene cis-factorial SREBP reporter, mRNA; actives raise or lower the signal
How it was run: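 Transfected HepG2 (cis-regulated reporter library, endogenous TFs) → compound 24 h → total RNA → oligo(dT) RT → reporter-specific PCR → FAM primer extension, HpaI cut → CE fluorescence. Fit bidirectional vs DMSO.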

[9] = biological target: Signal transducer and activator of transcription 3 (Homo sapiens) (UniProt P40763); assay: ATG_STAT3_CIS: Attagene CIS-FACTORIAL HepG2 Assay for human Signal Transducer and Activator of Transcription 3 (STAT3) (AID 2282963); settings: HepG2, Attagene cis-factorial STAT3 reporter transcription; actives raise or lower the signal
How it was run: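 HepG2 cells transiently transfected with cis-element-driven multiple reporter transcription units; after 24 h chemical exposure, reporter mRNA measured by RT-PCR, 6-FAM primer-extension labelling, HpaI digestion and capillary electrophoresis. Bidirectional fitting versus DMSO baseline.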

[10] = ATG_TA_CIS: Attagene CIS-FACTORIAL HepG2 Assay for human TA Basal Promoter (AID 2282964); settings: HepG2 Attagene CIS-factorial TA basal promoter reporter; actives raise or lower the signal
How it was run: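 Read-out: fluorescent reporter-transcript fragments resolved by capillary electrophoresis after RT-PCR and HpaI digestion. Source: HepG2 cells carrying transiently transfected multi-reporter cis constructs, treated 24 h. Endpoint fitted bidirectionally relative to DMSO.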

[11] = ATG_TCF_b_cat_CIS: Attagene CIS-FACTORIAL HepG2 Assay for human T-Cell-Factor with beta-catenin (TCF/b-cat) (AID 2282965); settings: HepG2 TCF/beta-catenin cis-reporter transcription, actives raise or lower the signal
How it was run: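 Using capillary electrophoresis as the read-out, labelled reporter cDNA fragments from transiently transfected HepG2 were sized and quantified. Exposure lasted 24 hours; activity in either direction was referenced to DMSO.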

[12] = ATG_TAL_CIS: Attagene CIS-FACTORIAL HepG2 Assay for human TAL Basal Promoter (AID 2282966); settings: HepG2 Attagene cis-factorial TAL promoter reporter; actives raise or lower the signal;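 also: background control endpoint measuring basal TAL promoter reporter mRNA not a specific factor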
How it was run: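 Fluorescence of labelled reporter cDNA fragments, resolved by capillary electrophoresis, gave the readout. Human HepG2 liver cells carried transiently transfected cis-element reporter units and were treated for 24 hours; activity was fitted bidirectionally against DMSO.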

[13] = ATG_TGFb_CIS: Attagene CIS-FACTORIAL HepG2 Assay for human Transforming Growth Factor (TGF) (AID 2282967); settings: HepG2 Attagene CIS TGFb reporter, mRNA transcription; actives raise or lower the signal
How it was run: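 Transient MRTU transfection of HepG2 (FuGene 6). Dose 24 h. TriZol RNA, oligo(dT) RT, PCR, 6-FAM primer extension, HpaI cut, CE. Bidirectional fit, DMSO = baseline.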

[14] = ATG_VDRE_CIS: Attagene CIS-FACTORIAL HepG2 Assay for human Vitamin D Receptor Element (VDRE) (AID 2282968); settings: HepG2 VDRE cis-reporter transcription, actives raise or lower the signal
How it was run: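 HepG2 cells transiently transfected with cis-element reporter units, dosed 24 h; reporter mRNA measured by RT-PCR, 6-FAM labeling, HpaI digestion and capillary electrophoresis. Activity fitted bidirectionally against DMSO baseline.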

[15] = biological target: Nuclear receptor subfamily 1 group I member 3 (Homo sapiens) (UniProt Q14994); assay: ATG_CAR_TRANS: Attagene TRANS-FACTORIAL HepG2 Assay for human Constitutive Androstane Receptor (CAR) (AID 2282969; active = hit-call score of the fitted dose curve at least 0.9, where 1 is the maximum;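 also: activators raise reporter mRNA above DMSO so AC50 marks induction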); settings: HepG2 Attagene TRANS-FACTORIAL CAR reporter
How it was run: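 HepG2 cells transiently transfected with multiplexed GAL4-UAS reporter units expressing chimeric NR-Gal4 proteins; compound exposure 24 h. Reporter mRNA measured by RT-PCR, 6-FAM labelling, HpaI digestion and capillary electrophoresis; gain-of-signal fitted against DMSO baseline.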

[16] = biological target: Steroid hormone receptor ERR1 (Homo sapiens) (UniProt P11474); assay: ATG_ERRa_TRANS: Attagene TRANS-FACTORIAL HepG2 Assay for human Estrogen-Related Receptor alpha (ERRa) (AID 2282971; active = hit-call score of the fitted dose curve at least 0.9, where 1 is the maximum); settings: HepG2 Attagene TRANS reporter, ERRa transactivation
How it was run: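 Reporter transcript induction was quantified by RT-PCR and capillary electrophoresis of FAM-labelled, HpaI-cut products after 24 h treatment of HepG2 cells carrying transiently transfected GAL4-UAS reporter units and an exogenous ERRa-Gal4 fusion; activity scored as increase over DMSO.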

[17] = biological target: X-box-binding protein 1 (Homo sapiens) (UniProt P17861); assay: ATG_Xbp1_CIS: Attagene CIS-FACTORIAL HepG2 Assay for human X-box Binding Protein 1 (XBP1) (AID 2282972); settings: HepG2 XBP1 cis-element reporter, Attagene multiplex; actives raise or lower the signal
How it was run: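 HepG2, transient MRTU transfection (cis-promoter driven), 24 h compound exposure. Total RNA → oligo(dT) RT → PCR → 6-FAM labeling → HpaI cut → CE. Bidirectional fit vs DMSO.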

[18] = ATG_M_19_TRANS: Attagene TRANS-FACTORIAL HepG2 Assay for M19 Transcription Factor (Internal Marker) (AID 2282974; active = hit-call score of the fitted dose curve at least 0.9, where 1 is the maximum); settings: HepG2 Attagene TRANS-FACTORIAL M19 internal marker reporter
How it was run: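 HepG2 cells transiently transfected with multiple GAL4-UAS reporter transcription units were exposed to chemicals for 24 h. Reporter mRNA was read by RT-PCR, 6-FAM primer extension, HpaI digestion and capillary electrophoresis; gain of signal fitted relative to DMSO.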

[19] = biological target: Estrogen receptor (Homo sapiens) (UniProt P03372); assay: ATG_ERa_TRANS: Attagene TRANS-FACTORIAL HepG2 Assay for human Estrogen Receptor alpha (ERa) (AID 2282970; active = hit-call score of the fitted dose curve at least 0.9, where 1 is the maximum); settings: HepG2 Attagene TRANS ERa GAL4 reporter, mRNA
How it was run: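 Human liver HepG2, transient transfection of multiple GAL4-UAS reporter units; TRANS format (exogenous NR-Gal4 chimera). 24 h dosing. Readout: reporter mRNA, RT-PCR, 6-FAM primer extension, HpaI digest, capillary electrophoresis. Positive direction vs DMSO.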

[20] = ATG_GAL4_TRANS: Attagene TRANS-FACTORIAL HepG2 Assay for GAL4 (Internal Marker) (AID 2282976; active = hit-call score of the fitted dose curve at least 0.9, where 1 is the maximum); settings: HepG2 Attagene TRANS GAL4 internal marker reporter
How it was run: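 First, HepG2 cells were transfected with reporter units under GAL4-UAS control. Next, they were treated with chemical for 24 h. Finally, RNA was reverse-transcribed, PCR-amplified, FAM-labelled and resolved by capillary electrophoresis, with induction scored against DMSO.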

Measured: AC50

Chain of X-box-binding protein 1 (Homo sapiens) (P17861 whole entry, looked up): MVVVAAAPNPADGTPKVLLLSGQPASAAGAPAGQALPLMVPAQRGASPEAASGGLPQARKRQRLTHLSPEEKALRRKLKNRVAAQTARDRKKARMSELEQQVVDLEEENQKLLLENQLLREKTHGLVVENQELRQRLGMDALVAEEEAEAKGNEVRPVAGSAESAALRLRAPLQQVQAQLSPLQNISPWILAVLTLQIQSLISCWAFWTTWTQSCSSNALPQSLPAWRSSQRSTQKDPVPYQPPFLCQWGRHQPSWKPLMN
Chain of Transcription factor Sp1 (Homo sapiens) (P08047 whole entry, looked up): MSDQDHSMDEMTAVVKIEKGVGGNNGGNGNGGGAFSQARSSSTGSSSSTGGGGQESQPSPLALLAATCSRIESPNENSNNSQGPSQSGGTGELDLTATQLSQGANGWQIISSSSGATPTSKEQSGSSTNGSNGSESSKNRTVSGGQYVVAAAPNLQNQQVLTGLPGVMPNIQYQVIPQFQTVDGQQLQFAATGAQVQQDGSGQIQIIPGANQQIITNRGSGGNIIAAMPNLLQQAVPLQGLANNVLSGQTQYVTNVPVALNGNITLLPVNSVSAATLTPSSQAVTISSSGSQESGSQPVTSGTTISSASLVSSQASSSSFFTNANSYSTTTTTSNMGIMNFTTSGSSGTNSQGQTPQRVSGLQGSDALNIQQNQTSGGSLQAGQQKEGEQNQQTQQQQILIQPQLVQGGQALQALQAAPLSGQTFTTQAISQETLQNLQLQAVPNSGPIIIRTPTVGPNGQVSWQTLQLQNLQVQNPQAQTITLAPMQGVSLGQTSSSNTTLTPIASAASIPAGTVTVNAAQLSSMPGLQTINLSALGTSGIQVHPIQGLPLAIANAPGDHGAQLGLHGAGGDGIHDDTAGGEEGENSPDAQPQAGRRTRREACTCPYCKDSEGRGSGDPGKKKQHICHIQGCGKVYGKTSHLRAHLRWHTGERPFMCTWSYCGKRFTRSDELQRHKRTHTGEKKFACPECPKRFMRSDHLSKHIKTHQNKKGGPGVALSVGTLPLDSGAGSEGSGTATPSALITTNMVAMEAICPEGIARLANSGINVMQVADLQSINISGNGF
Chain of Nuclear receptor subfamily 1 group I member 3 (Homo sapiens) (Q14994 whole entry, looked up, the tested form may be a part): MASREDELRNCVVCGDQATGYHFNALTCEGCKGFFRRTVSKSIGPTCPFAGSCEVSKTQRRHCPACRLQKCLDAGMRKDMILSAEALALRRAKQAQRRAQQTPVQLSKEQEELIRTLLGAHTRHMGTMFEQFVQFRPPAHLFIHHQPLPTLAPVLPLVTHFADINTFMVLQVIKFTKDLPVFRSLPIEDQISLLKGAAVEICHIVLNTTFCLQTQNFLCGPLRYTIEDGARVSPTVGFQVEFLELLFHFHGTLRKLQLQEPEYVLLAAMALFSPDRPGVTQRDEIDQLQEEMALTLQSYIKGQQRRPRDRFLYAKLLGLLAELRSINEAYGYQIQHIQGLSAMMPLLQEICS
Chain of Signal transducer and activator of transcription 3 (Homo sapiens) (P40763 whole entry, looked up): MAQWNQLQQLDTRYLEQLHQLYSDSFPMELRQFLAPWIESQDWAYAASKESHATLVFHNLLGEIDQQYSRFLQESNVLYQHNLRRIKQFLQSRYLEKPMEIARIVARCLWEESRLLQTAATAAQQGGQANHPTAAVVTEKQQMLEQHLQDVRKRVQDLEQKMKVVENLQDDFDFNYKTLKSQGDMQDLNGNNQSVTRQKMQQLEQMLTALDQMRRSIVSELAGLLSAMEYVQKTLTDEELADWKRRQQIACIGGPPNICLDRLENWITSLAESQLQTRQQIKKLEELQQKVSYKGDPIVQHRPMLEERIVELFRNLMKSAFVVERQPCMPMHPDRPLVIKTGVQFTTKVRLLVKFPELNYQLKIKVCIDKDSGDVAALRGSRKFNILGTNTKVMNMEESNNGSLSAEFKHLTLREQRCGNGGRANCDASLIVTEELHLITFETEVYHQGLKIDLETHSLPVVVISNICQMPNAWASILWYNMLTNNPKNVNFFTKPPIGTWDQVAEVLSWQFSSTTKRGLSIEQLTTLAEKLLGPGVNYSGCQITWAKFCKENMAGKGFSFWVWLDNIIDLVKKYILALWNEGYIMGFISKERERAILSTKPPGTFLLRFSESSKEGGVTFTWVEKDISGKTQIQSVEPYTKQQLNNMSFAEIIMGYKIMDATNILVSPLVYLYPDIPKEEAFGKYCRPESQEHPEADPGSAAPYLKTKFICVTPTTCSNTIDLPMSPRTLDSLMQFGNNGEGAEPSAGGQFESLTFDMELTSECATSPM
Chain of Paired box protein Pax-6 (Homo sapiens) (P26367 whole entry, looked up): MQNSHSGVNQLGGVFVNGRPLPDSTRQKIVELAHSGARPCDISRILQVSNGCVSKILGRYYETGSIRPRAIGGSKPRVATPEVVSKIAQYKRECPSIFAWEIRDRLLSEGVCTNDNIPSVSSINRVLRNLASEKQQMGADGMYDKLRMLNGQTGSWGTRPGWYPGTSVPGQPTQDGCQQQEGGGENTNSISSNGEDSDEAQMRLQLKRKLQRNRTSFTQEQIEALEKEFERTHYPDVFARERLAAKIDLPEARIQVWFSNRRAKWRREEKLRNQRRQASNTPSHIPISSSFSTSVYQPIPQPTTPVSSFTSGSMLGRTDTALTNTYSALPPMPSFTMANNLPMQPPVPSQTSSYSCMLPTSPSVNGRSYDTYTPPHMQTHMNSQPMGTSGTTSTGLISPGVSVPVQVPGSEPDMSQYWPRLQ
Chain of Steroid hormone receptor ERR1 (Homo sapiens) (P11474 whole entry, looked up, the tested form may be a part): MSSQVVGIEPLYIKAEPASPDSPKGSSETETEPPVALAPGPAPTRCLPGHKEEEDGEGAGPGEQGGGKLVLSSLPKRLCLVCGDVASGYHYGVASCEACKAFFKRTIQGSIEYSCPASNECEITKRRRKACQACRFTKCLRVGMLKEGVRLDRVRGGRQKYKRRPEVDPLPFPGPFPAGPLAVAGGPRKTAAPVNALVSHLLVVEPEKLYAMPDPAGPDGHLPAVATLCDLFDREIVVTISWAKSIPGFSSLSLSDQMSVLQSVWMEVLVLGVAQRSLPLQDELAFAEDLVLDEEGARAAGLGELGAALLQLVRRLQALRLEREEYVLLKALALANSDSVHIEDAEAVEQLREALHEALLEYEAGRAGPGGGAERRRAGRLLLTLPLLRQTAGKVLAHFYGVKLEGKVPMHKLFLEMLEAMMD
Chain of Estrogen receptor (Homo sapiens) (P03372 whole entry, looked up, the tested form may be a part): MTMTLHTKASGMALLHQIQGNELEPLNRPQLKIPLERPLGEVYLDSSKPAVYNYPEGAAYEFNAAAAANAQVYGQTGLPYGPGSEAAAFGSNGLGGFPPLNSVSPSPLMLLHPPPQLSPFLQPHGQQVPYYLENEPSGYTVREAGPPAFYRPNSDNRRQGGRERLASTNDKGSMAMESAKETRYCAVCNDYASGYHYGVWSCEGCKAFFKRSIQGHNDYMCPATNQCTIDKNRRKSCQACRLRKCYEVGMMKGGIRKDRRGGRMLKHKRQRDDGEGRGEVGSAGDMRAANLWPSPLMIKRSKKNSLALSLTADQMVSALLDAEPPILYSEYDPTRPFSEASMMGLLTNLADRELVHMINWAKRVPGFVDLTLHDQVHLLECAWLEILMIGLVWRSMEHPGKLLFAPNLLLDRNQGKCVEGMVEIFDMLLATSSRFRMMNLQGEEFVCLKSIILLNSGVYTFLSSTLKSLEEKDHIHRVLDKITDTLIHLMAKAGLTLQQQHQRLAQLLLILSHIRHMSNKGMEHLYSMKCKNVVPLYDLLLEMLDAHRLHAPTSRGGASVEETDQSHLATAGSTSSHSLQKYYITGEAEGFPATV

CC(C)(C)c1cc(CCC(=O)OCCSCCOC(=O)CCc2cc(C(C)(C)C)c(O)c(C(C)(C)C)c2)cc(C(C)(C)C)c1O
inactive: [1] | [2] | [3] | [4] | [5] | [6] | [7] | [8] | [9] | [10] | [11] | [12] | [13] | [14] | [15] | [16] | [17] | [18]

O=C(c1ccc(OCCN2CCCCC2)cc1)c1c(-c2ccc(O)cc2)sc2cc(O)ccc12
active: [2] 11.1 µM [middle of 4 runs] | [5] 11.1 µM and 15.6 µM | [6] 13 µM and 18 µM | [7] 11.1 µM and 16.7 µM | [8] 6.38 µM and 2.85 µM and 2.92 µM | [10] 19.3 µM and 8.31 µM | [11] 11.1 µM and 15.5 µM | [12] 20.4 µM and 11.1 µM | [17] 11.1 µM and 8.64 µM and 12 µM
inactive: [1] | [2] | [4] | [5] | [6] | [7] | [8] | [9] | [10] | [11] | [12] | [17]

CC(C)(C)c1ccc(S)cc1
inactive: [1] | [2] | [4] | [5] | [6] | [7] | [8] | [9] | [10] | [11] | [12] | [13] | [15] | [19] | [17] | [20]
active: [3] 6.36 µM

CCCCCCCCCCCCCC(=O)OCC
inactive: [1] | [2] | [3] | [4] | [5] | [6] | [7] | [8] | [9] | [10] | [11] | [12] | [13] | [14] | [15] | [17] | [18]
